# Measured values taken from PubChem BioAssay (NCATS).
# Several values for one entry are separate records, joined by “and”; a condition that tells them apart may be missing. Equal values may be shown once. Records with an inconclusive call do not appear. Entries that show only a call come without a potency. Activity calls are given as the source filed them. Unless noted, calls follow the shape of the dose curve; as a rule, active = well fitted curve in the direction sought with a large enough effect; inconclusive = small, poorly fitted or top-dose-only effect, or another doubt; inactive = no such curve, though single readings can be large; an effect the other way counts as inactive or inconclusive.
# What was measured:
# [1] = target: Peroxisome proliferator-activated receptor gamma (Homo sapiens) (UniProt P37231); assay: qHTS assay for small molecule antagonists of peroxisome proliferator-activated receptor gamma signaling (AID 588537; active = well fitted inhibition curve with a large enough effect in the signal ratio, with a control signal flat, not every such curve was filed as active; the % refers to the signal ratio;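 also: reporter cells co-stimulated with 50 nM rosiglitazone agonist during compound treatment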); conditions: HEK293 PPARg-UAS-bla, beta-lactamase ratio, antagonist mode; series mostly up to 76.8 µM
# Peroxisome proliferator-activated receptor gamma (Homo sapiens), sequence (P37231 whole entry, looked up): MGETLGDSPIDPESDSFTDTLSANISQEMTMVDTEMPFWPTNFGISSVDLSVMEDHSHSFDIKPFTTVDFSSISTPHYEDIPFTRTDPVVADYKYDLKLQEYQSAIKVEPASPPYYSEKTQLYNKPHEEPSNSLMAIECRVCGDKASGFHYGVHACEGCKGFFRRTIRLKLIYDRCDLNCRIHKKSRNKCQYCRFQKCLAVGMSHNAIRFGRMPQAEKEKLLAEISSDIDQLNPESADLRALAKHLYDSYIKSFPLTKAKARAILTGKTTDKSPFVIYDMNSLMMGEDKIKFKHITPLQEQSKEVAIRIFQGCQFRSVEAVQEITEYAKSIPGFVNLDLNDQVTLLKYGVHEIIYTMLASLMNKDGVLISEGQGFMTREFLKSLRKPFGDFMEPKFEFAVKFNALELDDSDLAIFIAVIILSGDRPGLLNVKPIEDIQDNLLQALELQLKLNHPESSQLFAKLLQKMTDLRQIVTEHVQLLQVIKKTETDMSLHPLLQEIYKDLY
# How it was run: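 Fluorescence at 460 and 530 nm (405 nm excitation) reported beta-lactamase cleavage of CCF4 after 2 h room-temperature loading. HEK293 reporter cells in 1% charcoal/dextran-treated FBS had received compound and rosiglitazone for 16 h.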
# [2] = qHTS assay for small molecule agonists of retinoid X receptor alpha signaling (AID 588544); conditions: HEK293T RXRa-UAS-bla, beta-lactamase reporter, 18 h; 530 nm emission
# [3] = target: Thyroid hormone receptor beta (Homo sapiens) (UniProt P10828); assay: qHTS assay for small molecule agonists of thyroid hormone receptor beta signaling (AID 588545; calls by dose curve); conditions: TR-UAS-bla GripTite HEK 293, beta-lactamase ratio, agonist mode, 18 h, percent of T3 response, DMSO as zero; series mostly up to 76.7 µM
# Thyroid hormone receptor beta (Homo sapiens), sequence (P10828 whole entry, looked up): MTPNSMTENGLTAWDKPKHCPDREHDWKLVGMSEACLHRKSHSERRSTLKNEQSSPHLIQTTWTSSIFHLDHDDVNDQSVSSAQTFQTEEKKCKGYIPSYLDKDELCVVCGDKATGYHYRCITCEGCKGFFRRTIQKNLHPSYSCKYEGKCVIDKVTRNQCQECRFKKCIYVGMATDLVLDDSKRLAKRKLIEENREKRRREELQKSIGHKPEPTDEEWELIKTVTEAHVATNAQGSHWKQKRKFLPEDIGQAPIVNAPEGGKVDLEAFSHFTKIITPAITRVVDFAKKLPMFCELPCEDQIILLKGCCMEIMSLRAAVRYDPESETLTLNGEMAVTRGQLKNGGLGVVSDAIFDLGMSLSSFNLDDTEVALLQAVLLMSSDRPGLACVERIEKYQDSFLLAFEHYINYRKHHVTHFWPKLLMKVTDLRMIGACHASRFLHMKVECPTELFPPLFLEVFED
# How it was run: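 In this cell-based screen, titrated compounds act on HEK 293 cells held in medium with 2% charcoal/dextran FBS, NEAA and pyruvate for 18 hrs at 37 C. Responses are expressed relative to T3 (10 nM) as 100% and basal DMSO as 0%.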
# [4] = qHTS assay for small molecule antagonists of retinoid X receptor alpha signaling (AID 588546; active = well fitted inhibition curve with a large enough effect in the signal ratio, with a control signal flat, not every such curve was filed as active; the % refers to the signal ratio;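 also: cells stimulated with 9-cis-retinoic acid as agonist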); conditions: HEK293T RXRa-UAS-bla, beta-lactamase ratio, antagonist mode; measured here: W530 green channel, cytotoxicity proxy
# How it was run: (§1)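 Beta-lactamase reporter inhibition, read as CCF4 fluorescence ratio (ex 405, em 460/530 nm) after 2 h at RT. HEK293T UAS-bla cells, 2500/well, were stimulated with 9-cis-RA at 500 or 100 nM final alongside test compound for 18 h at 37 C.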
# [5] = target: Retinoic acid receptor RXR-alpha (Homo sapiens) (UniProt P19793); assay: as above; conditions: HEK293T RXRa-UAS-bla, beta-lactamase ratio, antagonist mode
# Retinoic acid receptor RXR-alpha (Homo sapiens), sequence (P19793 whole entry, looked up): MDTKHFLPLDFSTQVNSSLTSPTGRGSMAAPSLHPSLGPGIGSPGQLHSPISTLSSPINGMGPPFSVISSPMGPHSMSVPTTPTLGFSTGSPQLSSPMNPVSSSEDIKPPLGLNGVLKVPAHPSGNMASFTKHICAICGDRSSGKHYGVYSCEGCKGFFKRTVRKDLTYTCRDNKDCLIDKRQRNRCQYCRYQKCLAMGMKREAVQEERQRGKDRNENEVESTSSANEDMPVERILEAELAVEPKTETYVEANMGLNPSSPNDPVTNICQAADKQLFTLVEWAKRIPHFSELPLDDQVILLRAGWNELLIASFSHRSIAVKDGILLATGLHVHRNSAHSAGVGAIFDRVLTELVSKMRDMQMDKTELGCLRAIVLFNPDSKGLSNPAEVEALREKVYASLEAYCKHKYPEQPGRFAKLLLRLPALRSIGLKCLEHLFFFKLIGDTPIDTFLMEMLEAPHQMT
# How it was run: as §1
# [6] = target: Thyroid hormone receptor beta (Homo sapiens) (UniProt P10828); assay: qHTS assay for small molecule antagonists of thyroid hormone receptor beta signaling (AID 588547; active = well fitted inhibition curve with a large enough effect in the signal ratio, with a control signal flat, not every such curve was filed as active; the % refers to the signal ratio;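 also: cells stimulated with 0.4 nM T3 agonist during compound exposure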); conditions: TR-UAS-bla HEK293, beta-lactamase ratio, antagonist mode, 18 h
# How it was run: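 TR-UAS-bla GripTite HEK293 cells in 2% charcoal/dextran FBS medium; compounds 0.59 nM to 92 uM with T3 at 0.4nM final, 18 h at 37 C. Beta-lactamase read by CCF4 fluorescence (460/530 nm); Hill fits gave IC50 and efficacy.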
# [7] = target: Voltage-gated inwardly rectifying potassium channel KCNH2 (Homo sapiens) (UniProt Q12809); assay: qHTS Assay for Small Molecule Inhibitors of the Human hERG Channel Activity (AID 588834); conditions: U2OS BacMam hERG, FluxOR thallium flux fluorescence; series mostly up to 46.1 µM;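 also: lower thallium flux fluorescence means stronger hERG block; nearly all actives have a fitted effect of over 50% in size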; also: potency is read from the fitted curve at half-maximal effect
# Voltage-gated inwardly rectifying potassium channel KCNH2 (Homo sapiens), sequence (Q12809 whole entry, looked up): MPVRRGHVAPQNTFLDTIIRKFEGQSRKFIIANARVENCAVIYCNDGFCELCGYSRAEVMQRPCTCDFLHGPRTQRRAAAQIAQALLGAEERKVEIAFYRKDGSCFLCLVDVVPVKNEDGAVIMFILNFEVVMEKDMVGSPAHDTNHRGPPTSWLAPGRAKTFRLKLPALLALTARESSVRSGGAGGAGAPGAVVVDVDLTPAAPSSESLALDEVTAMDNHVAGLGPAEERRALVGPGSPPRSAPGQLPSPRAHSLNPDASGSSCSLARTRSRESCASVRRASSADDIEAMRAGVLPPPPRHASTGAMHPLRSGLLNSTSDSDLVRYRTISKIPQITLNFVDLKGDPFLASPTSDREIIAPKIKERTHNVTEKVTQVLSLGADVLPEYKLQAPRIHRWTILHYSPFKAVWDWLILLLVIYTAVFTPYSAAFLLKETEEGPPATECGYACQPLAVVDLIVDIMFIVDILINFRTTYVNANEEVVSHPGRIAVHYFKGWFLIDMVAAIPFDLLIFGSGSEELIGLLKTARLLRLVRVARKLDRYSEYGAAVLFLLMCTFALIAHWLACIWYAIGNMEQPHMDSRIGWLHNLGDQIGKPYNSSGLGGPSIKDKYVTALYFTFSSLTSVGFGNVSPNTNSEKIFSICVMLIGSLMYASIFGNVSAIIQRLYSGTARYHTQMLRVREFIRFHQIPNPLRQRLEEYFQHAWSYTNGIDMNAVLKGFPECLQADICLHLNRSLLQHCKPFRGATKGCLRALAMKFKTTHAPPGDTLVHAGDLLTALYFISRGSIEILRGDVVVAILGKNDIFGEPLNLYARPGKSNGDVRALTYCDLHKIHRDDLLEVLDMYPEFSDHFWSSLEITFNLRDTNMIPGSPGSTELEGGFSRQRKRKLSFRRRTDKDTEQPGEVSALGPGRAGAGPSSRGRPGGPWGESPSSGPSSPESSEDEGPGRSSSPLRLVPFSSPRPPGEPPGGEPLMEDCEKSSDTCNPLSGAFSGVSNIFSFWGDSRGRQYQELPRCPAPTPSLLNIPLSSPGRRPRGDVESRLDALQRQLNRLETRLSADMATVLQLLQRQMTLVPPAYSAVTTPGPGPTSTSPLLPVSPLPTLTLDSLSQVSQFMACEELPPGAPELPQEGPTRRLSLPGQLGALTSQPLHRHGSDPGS
# How it was run: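 Thallium-flux (FluxOR) read-out on FDSS: fluorescence read 10 s before and 2 min after stimulation buffer. hERG-BacMam-transduced U2OS cells, compound exposure about 10 min. AC50 by standard Hill equation.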
# [8] = target: Luciferin 4-monooxygenase (Photinus pyralis) (UniProt P08659); assay: Biochemical firefly luciferase enzyme assay for NPC (AID 624030);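 also: purified P. pyralis luciferase at 10 nM with luciferin and ATP substrate; nearly all actives have a fitted effect of over 70% in size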; conditions: purified P. pyralis luciferase, luminescence, 5 min; series mostly up to 58.6 µM
# Luciferin 4-monooxygenase (Photinus pyralis), sequence (P08659 whole entry, looked up): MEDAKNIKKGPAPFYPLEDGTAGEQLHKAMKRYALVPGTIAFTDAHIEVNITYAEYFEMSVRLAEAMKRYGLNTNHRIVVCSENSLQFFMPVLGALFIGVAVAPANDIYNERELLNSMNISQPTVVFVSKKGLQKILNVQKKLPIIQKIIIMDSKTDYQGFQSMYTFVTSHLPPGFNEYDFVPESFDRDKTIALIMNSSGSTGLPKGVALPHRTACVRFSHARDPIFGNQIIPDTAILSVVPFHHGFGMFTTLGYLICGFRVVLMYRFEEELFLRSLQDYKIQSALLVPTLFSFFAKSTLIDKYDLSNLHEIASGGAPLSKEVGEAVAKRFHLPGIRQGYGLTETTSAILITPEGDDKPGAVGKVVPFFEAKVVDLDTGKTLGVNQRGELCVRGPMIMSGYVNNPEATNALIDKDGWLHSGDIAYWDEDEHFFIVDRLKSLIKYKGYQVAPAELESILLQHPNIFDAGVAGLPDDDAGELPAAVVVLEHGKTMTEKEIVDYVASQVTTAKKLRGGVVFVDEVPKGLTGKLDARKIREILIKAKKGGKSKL
# How it was run: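 Purified P. pyralis luciferase at 10 nM in 50 mM Tris Acetate (final), luminescence read within 5 minutes of enzyme addition to compounds. Activity normalised to PTC124 versus DMSO; concentration-response curves classed by r2, magnitude and activity.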
# [9] = S16 Schwann cell viability assay (CellTiter-Glo assay) (AID 624031); conditions: S16 rat Schwann cells viability, 24 h; series mostly up to 57.5 µM;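 also: native untransfected S16 rat Schwann cells; nearly all actives have a fitted effect of over 70% in size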
# How it was run: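 Counter-screen for cytotoxicity: parental S16 rat Schwann cells lacking the PMP22 reporters, treated 24 h with compound, viability from cellular ATP by CellTiter-Glo luminescence, normalized to DMSO (0%) and no-cell wells.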
# [10] = S16 Schwann cell PMP22 intronic element firefly luciferase assay (AID 624032); conditions: S16 rat Schwann cells, PMP22 element FLuc, 24 h; series mostly up to 57.5 µM; also: nearly all actives have a fitted effect of over 30% in size
# How it was run: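 Rat S16 Schwann cells stably carrying firefly luciferase driven by a PMP22 intronic element, in 10% FBS, treated 24 h at 37 C. ONE-Glo luminescence normalized to PTC124 control and DMSO (0%); curves classed by r2, magnitude and activity.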
Compound,Potency [1],max response [2],outcome [3],max response [4],max response [5],activity change % (negative = inhibition) [6],Potency [7],Potency [8],Potency [9],Potency [10]
O=[N+]([O-])c1ccccc1,inactive,-10.6% and -11.5%,inactive,-18.4%,-0.8% (inactive),-11.4% (inactive),inactive,inactive,inactive,
Oc1cc(Cl)c(Cl)cc1Cl,inactive,-8.67%,inactive,-1.91% and -9.59%,-11.3% (inactive) and 1.52% (inactive),5.32% (inactive) and 6.79% (inactive),inactive,inactive,,inactive
NNC(N)=O,,-3.29%,inactive,,,-12% (inactive),inactive,,,
C=CCN=C=S,,2.45%,inactive,-9.62%,5.52% (inactive),,inactive,inactive,inactive,inactive
CCCCCl,,-0.522%,inactive,-8.74%,21% (inactive),,inactive,inactive,inactive,inactive
CC(C)Nc1ccc(Nc2ccccc2)cc1,,,inactive,,,,,,,
ClCC1CO1 (stereo not given),inactive,-12.3%,,-5.61%,-1.88% (inactive),1.74% (inactive),inactive,inactive,inactive,
O=c1[nH]c(=O)n(Cl)c(=O)n1Cl,inactive,-3.39%,inactive,,,1.99% (inactive),,inactive,inactive,
ClC(Cl)(Cl)Cl,inactive,-19.2% and -11.8%,inactive,-0.129%,1.39% (inactive),-13.7% (inactive) and 5.43% (inactive),inactive,inactive,inactive,inactive
Clc1ccccc1Cl,,-11.2%,inactive,5.72%,14.3% (inactive),,inactive,inactive,inactive,
O=C(NCNC(=O)NC1C(=O)NC(=O)N1CO)NC1C(=O)NC(=O)N1CO (stereo not given),inactive,0.0503%,inactive,-13%,-8.07% (inactive),-0.544% (inactive),inactive,inactive,inactive,inactive
O=Cc1ccco1,,-14.8%,inactive,9.13%,-1.1% (inactive),-3.01% (inactive),inactive,inactive,inactive,
CCCSP(=O)(OCC)SCCC,inactive,-4.11%,inactive,-12.4%,-0.503% (inactive),4.95% (inactive),,inactive,,
[O]=[Cd],inactive,-12.6%,inactive,-14.7%,-2.87% (inactive),-10.1% (inactive),inactive,inactive,inactive,
CCOC(=O)c1ccccc1C(=O)OCC,inactive,-7.23% and 2.92%,inactive,2.09% and -11.6% and -7.65%,8.73% (inactive) and 2.69% (inactive) and 2.16% (inactive),9.23% (inactive) and -2.29% (inactive) and -1.86% (inactive),inactive,inactive,inactive,inactive
O=C(O)c1cc[c]([Hg][Cl])cc1,inactive,,inactive,,,-18.8% (inactive),inactive,,,
O=C1C[C@@H]2OCC=C3CN4CC[C@]56c7ccccc7N1[C@H]5[C@H]2[C@H]3C[C@H]46,inactive,,inactive,7.39%,-7.88% (inactive),0.757% (inactive),14.1 µM (active),,,
O=C(O)C(Cl)(Cl)Cl,inactive,-1.61% and -5.9%,inactive,-1.09%,-6.5% (inactive),2.2% (inactive) and 9.95% (inactive),inactive,inactive,inactive,
O=CC=O,,-3.86%,inactive,5.31%,9.93% (inactive),-1.9% (inactive),inactive,inactive,inactive,inactive
CC(C)CCON=O,inactive,4.6%,inactive,,,-6.62% (inactive),inactive,inactive,inactive,inactive
C[C@H]1CC[C@@H]2[C@@H](C)[C@H]3[C@H](C[C@H]4[C@@H]5CC=C6CC(O[C@@H]7O[C@H](CO)[C@H](O)[C@H](O[C@@H]8O[C@H](CO)[C@@H](O)[C@H](O)[C@H]8O)[C@H]7O[C@H]7O[C@@H](C)[C@H](O)[C@@H](O)[C@H]7O)CC[C@]6(C)[C@H]5CC[C@]34C)N2C1 (stereo not given in full),inactive,,,,,,inactive,inactive,,
N#CN,inactive,4.27%,inactive,-6.13%,-9.07% (inactive),,inactive,inactive,inactive,
O=C1CCO1,inactive,-0.599%,inactive,-9.31%,14.1% (inactive),16.1% (inactive),inactive,inactive,inactive,
O=C/C=C/c1ccccc1,inactive,4.89% and -11.3%,inactive,-5.91% and -8.21%,12.1% (inactive) and 26.2% (inactive),12.8% (inactive) and -9.11% (inactive),inactive,inactive,inactive,inactive
